The record followed here is PubChem BioAssay.

A number with no mark means an inactive call. For part of these data: Potency and affinity values are given separately. Activity calls are given as the source filed them. Unless noted, the rule behind the calls is not given here.

Assay [1] is described as follows: antimalarial activity against Dd2 strain (AID 2302;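 active = growth inhibition above 50% at the single 2 µM test dose, taken to imply half-maximal potency below 2 µM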;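 note: 0% = DMSO untreated growth and 100% = chloroquine plus artemisinin killed control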). The following applies: P. falciparum Dd2 in RBCs, LDH growth readout, 72 h; at 2 µM; active compounds read high.
Assay [2] is described as follows: HepG2 cytotoxicity, primary screen, cytotoxicity control for P. falciparum antimalarial project, cell-based, ATP luminescence (AID 2303;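 active = inhibition above 50%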;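 note: 0% = DMSO wells and 100% = digitonin-killed cells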). Particulars: HepG2 viability, 24-48 h, at 10 µM, active compounds read high.
For assay [3], the target named is L-lactate dehydrogenase (Plasmodium falciparum (isolate CDC / Honduras)) (UniProt Q27743). Description: PfLDH activity inhibition – cell lysate, 3D7 strain, counter-screen for P. falciparum growth inhibition project (AID 2304).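 Note: 0% = vehicle and 100% = reference inhibitor.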 Particulars: P. falciparum 3D7 crude extract, LDH APAD/NBT absorbance; at 2 µM; active compounds read high. On the technique in general: Counterscreens check selectivity or assay interference.
Sequence of L-lactate dehydrogenase (Plasmodium falciparum (isolate CDC / Honduras)) (Q27743 whole entry, looked up): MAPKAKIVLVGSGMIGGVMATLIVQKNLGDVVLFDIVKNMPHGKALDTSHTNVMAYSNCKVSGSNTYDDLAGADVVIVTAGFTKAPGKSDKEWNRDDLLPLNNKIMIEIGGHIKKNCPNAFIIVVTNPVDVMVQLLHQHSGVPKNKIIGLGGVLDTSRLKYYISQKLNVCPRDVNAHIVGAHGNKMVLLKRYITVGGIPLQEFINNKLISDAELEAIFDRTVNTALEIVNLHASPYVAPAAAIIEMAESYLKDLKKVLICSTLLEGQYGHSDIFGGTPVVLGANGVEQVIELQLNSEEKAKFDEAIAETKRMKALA

Assay [4] is described as follows: inhibition of 3D7 malaria parasite growth – strain 3D7 (AID 2306).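 Note: 0% = DMSO wells and 100% = chloroquine plus artemisinin control wells.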 Particulars: P. falciparum 3D7 erythrocytic growth, LDH absorbance, 72 h; at 2 µM; active compounds read high.
Assay [5] concerns the target Calcium-dependent protein kinase 1 (Plasmodium falciparum (isolate 3D7)) (UniProt P62344). As to the kind of experiment: PfCDPK1 kinase inhibitors, biochemical, TCAMS library (AID 1159585; cut-off not given, nearly all actives have IC50 up to about 0.98 µM;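 note: inhibitors leave more ATP so luminescence rises with inhibition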). Particulars: recombinant PfCDPK1, Kinase-Glo ATP depletion luminescence.
For assay [6], the target named is Plasmodium falciparum protein kinase 6 (PK6, PF3D7_1337100) (UniProt Q8IDW1). As to the kind of experiment: PfPK6 kinase inhibitors, biochemical, TCAMS library (AID 1159586). The following applies: recombinant PfPK6, Kinase-Glo ATP depletion luminescence. On the technique in general: Kinase-Glo reads ATP consumption through a luciferase reaction.
Sequence of Plasmodium falciparum protein kinase 6 (PK6, PF3D7_1337100) (Q8IDW1 1-305): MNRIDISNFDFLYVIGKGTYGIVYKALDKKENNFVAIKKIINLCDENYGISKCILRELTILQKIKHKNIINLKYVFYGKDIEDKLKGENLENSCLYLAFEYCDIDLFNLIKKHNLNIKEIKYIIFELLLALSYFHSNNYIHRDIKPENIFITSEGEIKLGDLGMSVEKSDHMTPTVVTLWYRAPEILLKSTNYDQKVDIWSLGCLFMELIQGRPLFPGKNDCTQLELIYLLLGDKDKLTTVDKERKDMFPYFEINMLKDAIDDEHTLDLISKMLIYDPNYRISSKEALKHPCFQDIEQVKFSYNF
Assay [7] concerns the target Protein kinase 7 (PK7), Plasmodium falciparum 3D7 (PF3D7_0213400) (UniProt Q7YTF7). Description: inhibition of Plasmodium PK7 catalytic activity – biochemical, TCAMS antimalarial set, Kinase-Glo luminescence (AID 1159587). Particulars: recombinant PfPK7, Kinase-Glo ATP depletion luminescence.
Assay [8] has as its target Calcium-dependent protein kinase 4 (Plasmodium falciparum (isolate 3D7)) (UniProt Q8IBS5). Description: PfCDPK4 kinase inhibitors, biochemical, TCAMS library (AID 1159588; cut-off not given, nearly all actives have IC50 up to about 0.91 µM). Particulars: recombinant PfCDPK4, Kinase-Glo ATP depletion luminescence.

Sequence of Calcium-dependent protein kinase 1 (Plasmodium falciparum (isolate 3D7)) (P62344 whole entry, looked up): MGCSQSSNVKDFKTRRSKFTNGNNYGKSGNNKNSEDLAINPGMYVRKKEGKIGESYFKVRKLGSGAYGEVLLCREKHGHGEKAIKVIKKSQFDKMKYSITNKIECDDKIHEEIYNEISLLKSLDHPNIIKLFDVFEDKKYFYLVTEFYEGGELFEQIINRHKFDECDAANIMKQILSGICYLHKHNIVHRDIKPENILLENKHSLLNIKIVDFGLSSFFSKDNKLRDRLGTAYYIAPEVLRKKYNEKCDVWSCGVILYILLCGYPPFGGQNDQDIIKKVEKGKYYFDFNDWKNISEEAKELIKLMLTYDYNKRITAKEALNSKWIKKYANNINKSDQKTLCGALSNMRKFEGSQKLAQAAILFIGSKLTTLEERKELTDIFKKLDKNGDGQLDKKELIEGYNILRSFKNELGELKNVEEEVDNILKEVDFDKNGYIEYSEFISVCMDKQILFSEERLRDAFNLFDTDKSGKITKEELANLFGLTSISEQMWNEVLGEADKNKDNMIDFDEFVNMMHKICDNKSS
Sequence of Protein kinase 7 (PK7), Plasmodium falciparum 3D7 (PF3D7_0213400) (Q7YTF7 1-343): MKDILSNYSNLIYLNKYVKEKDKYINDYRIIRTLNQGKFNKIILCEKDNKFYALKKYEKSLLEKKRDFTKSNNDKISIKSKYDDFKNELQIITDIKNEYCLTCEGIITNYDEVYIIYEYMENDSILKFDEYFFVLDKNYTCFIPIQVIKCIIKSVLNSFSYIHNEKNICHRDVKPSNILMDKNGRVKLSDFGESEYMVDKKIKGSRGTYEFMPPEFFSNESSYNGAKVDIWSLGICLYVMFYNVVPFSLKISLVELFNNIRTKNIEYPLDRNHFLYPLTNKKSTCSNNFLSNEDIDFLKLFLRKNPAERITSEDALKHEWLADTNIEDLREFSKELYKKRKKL
Sequence of Calcium-dependent protein kinase 4 (Plasmodium falciparum (isolate 3D7)) (Q8IBS5 whole entry, looked up): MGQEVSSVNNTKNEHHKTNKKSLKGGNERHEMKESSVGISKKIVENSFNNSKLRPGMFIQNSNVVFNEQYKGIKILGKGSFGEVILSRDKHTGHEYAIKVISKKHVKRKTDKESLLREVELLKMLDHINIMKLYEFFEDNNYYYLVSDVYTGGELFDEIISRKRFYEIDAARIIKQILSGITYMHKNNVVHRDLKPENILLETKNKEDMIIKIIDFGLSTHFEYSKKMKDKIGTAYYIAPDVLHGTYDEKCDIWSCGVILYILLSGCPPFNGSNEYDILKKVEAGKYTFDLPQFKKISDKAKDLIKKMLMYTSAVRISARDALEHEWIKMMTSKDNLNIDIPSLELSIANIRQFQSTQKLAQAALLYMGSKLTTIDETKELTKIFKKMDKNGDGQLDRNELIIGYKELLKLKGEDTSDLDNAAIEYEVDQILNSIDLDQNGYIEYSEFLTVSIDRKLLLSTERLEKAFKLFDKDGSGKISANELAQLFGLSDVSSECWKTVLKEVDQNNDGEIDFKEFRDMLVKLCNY

Regarding `OC(CN(Cc1ccccc1)Cc1ccccc1)Cn1c2ccc(Cl)cc2c2cc(Cl)ccc21` (centres undefined), the growth inhibition is 95% (active) in assay [1] and 89% (active) in assay [4]. Further, the inhibition – broadly, the drop in the measured response relative to a control, in per cent – was 5% in assay [2] and 6% in assay [3]. Also, the outcome in assay [5], in assay [6], in assay [7] and in assay [8] was inactive.

As to `O=C(/C=C/c1ccc(Cl)c(Cl)c1)NCCCCCCN1CCCN(C(=O)Nc2cc(F)cc(F)c2)CC1`, the growth inhibition in assay [1] is -1%; in assay [4] it was 99% (active). The values for the inhibition in assay [2] and in assay [3] were 25% and -6%, respectively. The result in assay [5], in assay [6], in assay [7] and in assay [8] was inactive.

In the case of `CNCCNCc1ccc(-c2ccc(-c3nc4ccc(F)cc4[nH]3)s2)cc1`, the growth inhibition is 55% (active) in assay [1] and 99% (active) in assay [4]. Further, the inhibition in assay [2] was 22%; in assay [3] it was 2%. Besides, the result in assay [5], in assay [6], in assay [7] and in assay [8] was inactive.
